# Data from PubChem BioAssay AID1903 (Southern Research Specialized Biocontainment Screening …, 2009).
# Where “and” joins values, the source holds several entries; their conditions need not be identical. Identical values can stand only once. Among all 310,000 compounds or so, about 1,200 (0.39%) were called active. How the calls were made is not given here. Not all results are given here. Results with a measured potency or affinity are listed apart.
# Biological target: Large T antigen (Simian virus 40) (UniProt P03070)
# Experiment: TAg ATPase/helicase activity blockers – biochemical (AID 1903)
# Settings: SV40 large T antigen ATPase/helicase inhibition assay; at 20 µM; stronger effect = higher value
# Chain of Large T antigen (Simian virus 40) (P03070 whole entry, looked up): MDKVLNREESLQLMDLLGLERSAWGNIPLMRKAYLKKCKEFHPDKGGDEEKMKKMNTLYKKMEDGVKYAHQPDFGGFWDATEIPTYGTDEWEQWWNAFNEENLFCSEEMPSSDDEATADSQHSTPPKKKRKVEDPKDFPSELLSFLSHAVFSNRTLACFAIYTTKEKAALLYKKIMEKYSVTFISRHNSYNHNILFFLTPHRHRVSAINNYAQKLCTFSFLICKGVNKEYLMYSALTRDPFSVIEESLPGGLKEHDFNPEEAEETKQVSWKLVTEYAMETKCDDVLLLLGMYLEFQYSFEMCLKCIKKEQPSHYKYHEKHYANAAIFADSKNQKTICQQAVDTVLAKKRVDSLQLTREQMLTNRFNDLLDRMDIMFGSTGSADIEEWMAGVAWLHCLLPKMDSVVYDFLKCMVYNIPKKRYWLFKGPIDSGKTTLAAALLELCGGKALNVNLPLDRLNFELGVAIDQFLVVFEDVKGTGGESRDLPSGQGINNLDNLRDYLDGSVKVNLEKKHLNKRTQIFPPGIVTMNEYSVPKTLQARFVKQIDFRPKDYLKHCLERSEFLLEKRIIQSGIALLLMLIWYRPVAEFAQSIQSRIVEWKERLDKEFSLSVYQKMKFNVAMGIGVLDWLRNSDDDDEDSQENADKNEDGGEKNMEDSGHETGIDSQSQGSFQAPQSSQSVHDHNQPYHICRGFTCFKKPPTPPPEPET
row,SMILES,inhibition
1,CC(CCc1ccccc1)C(=O)NO (stereo not given),-1.59% (inactive)
2,Cc1cc(NC(=O)c2cccc(S(=O)(=O)Nc3cccc(C(=O)O)c3)c2)no1,12.5% (inactive)
3,CCOc1ccc(N2C(=O)CC(N3CCN(C(=O)CN4CCCC4)CC3)C2=O)cc1 (stereo not given),15.8% (inactive)
4,CN(C)CCN(C(=O)c1ccc(S(=O)(=O)N(C)C)cc1)c1nc2cc3c(cc2s1)OCCO3,3.41% (inactive)
5,Cc1cccc(C(=O)N[C@H](C(=O)NCCc2ccc(S(N)(=O)=O)cc2)C(C)C)c1,9.44% (inactive)
6,CCCC(c1nnnn1CS(=O)(=O)c1ccc(C)cc1)N1CCC(C(N)=O)CC1 (stereo not given),1.94% (inactive)
7,CCOc1ccc(NC(=O)CCn2ccnc2)cc1,2.19% (inactive)
8,O=C(CCCCCN1C(=O)c2ccccc2C1=O)NCCc1nc2ccccc2[nH]1,5.03% (inactive)
9,COc1ccc(Nc2nc(N3CCN(S(=O)(=O)N(C)C)CC3)nc3ccccc23)cc1,6.91% (inactive)
10,COc1ccc(-c2nc(-c3cccs3)c(-c3cccs3)[nH]2)cc1OC,8.77% (inactive)
11,COc1ccc(/C=N/Nc2nccnc2Cl)c(OC)c1,5.32% (inactive)
12,Oc1ccc(/C=N/Nc2ccnc3cc(Cl)ccc23)c(O)c1,8.76% (inactive)
13,Oc1ccc(/C=N/Nc2cccc(Cl)n2)c(O)c1,21.8% (inactive)
14,Fc1ccc(/C=N/Nc2nccnc2Cl)cc1,8.81% (inactive)
15,Clc1nccnc1N/N=C/c1ccc(Br)cc1,0.07% (inactive)
16,Oc1ccccc1/C=N/Nc1nccnc1Cl,0.02% (inactive)
17,Cc1cc(C)c(C)c(S(=O)(=O)N2CCSCC2)c1C,8.62% (inactive)
18,N#Cc1c(NC(=O)COC(=O)c2ccc(F)cc2)sc2c1CCC2,1.58% (inactive)
19,O=C(CSc1nc2c(cnn2-c2ccccc2)c(=O)[nH]1)N1CCCCC1,24.9% (inactive)
20,COc1ccc(/C=C(\NC(=O)c2ccc(OC)cc2)C(=O)NC(CCSC)C(=O)O)cc1 (stereo not given),9.06% (inactive)
21,O=C(Nc1ccccc1)C1CCN(S(=O)(=O)c2ccc3c(c2)OCCO3)CC1,20.4% (inactive)
22,NC(=O)CSc1nnc2ccc(-c3ccco3)nn12,16.6% (inactive)
23,CCCCn1c(SCC(N)=O)nnc1-c1ccco1,8.33% (inactive)
24,O=C(COc1cccnc1[N+](=O)[O-])c1c[nH]c2ccccc12,21.6% (inactive)

row,SMILES,inhibition
1,Cc1cc(C)c(C(=O)COc2cccnc2[N+](=O)[O-])cc1C,-4.61% (inactive)
2,COc1ccc(C2OCC3(O)C(c4ccc(OC)c(OC)c4)OCC23)cc1OC (stereo not given),4.9% (inactive)
3,COc1ccc(/C=N/NS(=O)(=O)c2ccccc2)cc1OC,13.2% (inactive)
4,C/C(=N\NS(=O)(=O)c1ccc([N+](=O)[O-])cc1)c1c[nH]c2ccccc12,34% (inactive)
5,Cc1ccc(S(=O)(=O)N/N=C/c2ccccc2O)cc1[N+](=O)[O-],12.5% (inactive)
6,C/C(=N/NS(=O)(=O)c1ccccc1)c1c[nH]c2ccccc12,31.3% (inactive)
7,CN(C)c1ccc(/C=N/NS(=O)(=O)c2ccc(Br)cc2)cc1,24.5% (inactive)
8,CCN(CC)c1ccc(/C=N/NS(=O)(=O)c2cccc([N+](=O)[O-])c2)cc1,10.4% (inactive)
9,COc1cc(/C=N/NS(=O)(=O)c2ccc(C)c([N+](=O)[O-])c2)cc([N+](=O)[O-])c1O,24.7% (inactive)
10,O=[N+]([O-])c1cccc(/C=N/NS(=O)(=O)c2ccccc2)c1,9.33% (inactive)
11,Cc1ccc(C(c2c(C)[nH][nH]c2=O)c2c(C)[nH][nH]c2=O)cc1[N+](=O)[O-],20.9% (inactive)
12,COC(=O)c1cccc(-n2c(C)cc(C=O)c2C)c1C,17.4% (inactive)
13,NC(=O)C1CCN(C(=O)c2ccc(Oc3ccccc3)cc2)CC1,13.6% (inactive)
14,COC(=O)c1c(S(N)(=O)=O)c2ccccc2n1C,21.9% (inactive)
15,Nc1nccnc1C(=O)OCC(=O)N1CCN(S(=O)(=O)c2ccc(Cl)cc2)CC1,15.7% (inactive)
16,CC1=NN(c2ccccc2)C(=O)C1c1ccccc1 (stereo not given),31.6% (inactive)
17,CC1=NN(c2ccccc2)C(=O)C1N=Nc1ccc(C)cc1 (stereo not given),-3.33% (inactive)
18,CCOc1ccccc1NC(=O)COC(=O)CSc1ccc(Cl)cc1,-3.03% (inactive)
19,COc1cccc(-c2nn(C)c3sc(C(=O)NCc4ccco4)cc23)c1,16.5% (inactive)
20,COc1cc(-c2nc(N)n[nH]2)cc(OC)c1OC,3.91% (inactive)
21,CCn1c(-c2cc(OC)c(OC)c(OC)c2)n[nH]c1=S,8.67% (inactive)
22,O=C(CNC(=O)c1ccccc1)OCCCOC(=O)CNC(=O)c1ccccc1,8.32% (inactive)
23,Cc1cc(C)c(C)c(S(=O)(=O)N2CCN(C(=O)c3ccco3)CC2)c1C,30.6% (inactive)
24,Fc1ccc(-c2nc(-c3cccs3)[nH]c2-c2ccc(F)cc2)cc1,0.16% (inactive)

row,SMILES,inhibition
1,O=C(O)c1ccc(-c2nc(-c3ccccc3)c(-c3ccccc3)[nH]2)cc1,13.6% (inactive)
2,Cn1c(Cc2ccccc2)nnc1SCC(=O)NC1CC1,5.03% (inactive)
3,Cc1cc(C)nc(SCCN(C)C)n1,21.5% (inactive)
4,Cc1cc(C)nc(SCSc2nc(C)cc(C)n2)n1,1.38% (inactive)
5,N#CC1=C(N)C2=CCCC[C@H]2[C@H](c2ccccc2)C1(C#N)C#N,10.5% (inactive)
6,N#CC1=C(N)C2=CCCC[C@H]2[C@H](c2ccc(Br)cc2)C1(C#N)C#N,29.5% (inactive)
7,CCOC(=O)C1=C(O)/C(=C\c2cccs2)N=C1C,10.2% (inactive)
8,CCOC(=O)C1=C(O)/C(=C\c2cccc(OC)c2)N=C1C,4.85% (inactive)
9,COC(=O)C1=C(O)/C(=C\c2cc(C)n(-c3ccccc3C)c2C)N=C1C,21.4% (inactive)
10,COC(=O)C1=C(O)/C(=C\c2cc(C)n(-c3ccccc3F)c2C)N=C1C,8.75% (inactive)
11,Cc1nc2ccccc2c(C)c1CC(=O)N(C)CC(=O)Nc1cccc(F)c1,6.37% (inactive)
12,Cc1noc(C)c1C(=O)Nc1nc2ccc(Cl)cc2s1,13.7% (inactive)
13,Cc1cc(C)nc(SCC(=O)N2CCCCC2)n1,24.1% (inactive)
14,O=C1c2ccc3c4c(ccc(c24)C(=O)N1c1ccc(O)cc1)C(=O)N(c1ccc(O)cc1)C3=O,2.8% (inactive)
15,O=C1CCCC(=O)N1c1ccc(O)cc1,12.2% (inactive)
16,O=C(NC1CC1)C1=C[C@@H](c2ccccc2)C[C@@H](OCCCCO)O1,5.56% (inactive)
17,COc1cc(/C=C(\C#N)C(=O)Nc2cccc(C(=O)O)c2)ccc1OCc1ccc(F)cc1,-17.7% (inactive)
18,Cc1c(C(=O)NN)[nH]c2ccc([N+](=O)[O-])cc12,7.05% (inactive)
19,CCOC(=O)C1(CCc2ccccc2)CCN(C(=O)c2cccc(C)n2)CC1,4.43% (inactive)
20,CCc1nnc(NS(=O)(=O)c2ccc(NC(=O)c3cccc4ccccc34)cc2)s1,11.1% (inactive)
21,CCc1nnc(NS(=O)(=O)c2ccc(NC(=O)c3cc4ccccc4oc3=O)cc2)s1,-3.35% (inactive)
22,O=C(c1cc(-c2ccccc2Cl)nc2ccccc12)N1CCC1,8.29% (inactive)
23,O=C1N/C(=N/S(=O)(=O)Cc2ccccc2)S/C1=C/c1ccc2c(c1)OCO2,22.1% (inactive)
24,COc1ccc(C(=O)C[n+]2cccc(C(N)=O)c2)cc1,1.66% (inactive)

row,SMILES,inhibition
1,Cc1cc(O)ccc1C1(c2ccc(O)cc2C)OC(=O)c2ccccc21,4.57% (inactive)
2,O=C1OC(c2ccc(O)cc2)(c2ccc(O)cc2)c2ccccc21,9.29% (inactive) and 0.77% (inactive)
3,COCCNC(=O)c1c[nH]n2c(=O)cc(C3CCN(C(=O)OC(C)(C)C)CC3)nc12,6.9% (inactive)
4,CCN1CCN(c2ccc(NC(=O)c3cccc(OCc4ccccc4)c3)cc2)CC1,8.98% (inactive)
5,O=C1C2C3C=CC(CC3)C2C(=O)N1/N=C/c1ccc(O)cc1 (stereo not given),22.8% (inactive)
6,COc1cc(/C=N/N2C(=O)C3C4c5ccccc5C(c5ccccc54)C3C2=O)ccc1O (stereo not given),19.2% (inactive)
7,COc1ccccc1/C=N/N1C(=O)C2C3C=CC(CC3)C2C1=O (stereo not given),5.91% (inactive)
8,O=C1C2C3C=CC(CC3)C2C(=O)N1/N=C/c1ccccc1O (stereo not given),-0.603% (inactive)
9,O=C(CSc1nnnn1C1CCCC1)Nc1ccccc1F,14% (inactive)
10,COC(=O)c1sc(-c2cccs2)cc1N,20% (inactive)
11,CC(=O)Nc1nnc(SCc2ccc(C(=O)Nc3ccccc3F)cc2)s1,5.26% (inactive)
12,CC1(C)CC(=O)C(N=Nc2ccc(-c3ccccc3)cc2)=C(O)C1,28.9% (inactive)
13,Oc1ccc(N=Nc2ccccc2)cc1,18.4% (inactive)
14,O=C(O)c1ccccc1C(=O)Nc1ccccc1NC(=O)c1ccccc1C(=O)O,5.06% (inactive)
15,O=C(NC1=NN(c2ccccc2)CC1)Nc1ccccc1F,-6.18% (inactive)
16,CCCSc1oc(-c2ccco2)nc1S(=O)(=O)c1ccccc1,1.06% (inactive)
17,COc1cc(SC)ccc1C(=O)NCCc1c[nH]c2ccccc12,8.89% (inactive)
18,CC(C)(C)NC(=O)CSCc1c(Cl)cccc1Cl,3.06% (inactive)
19,COc1ccc(OC)c(-c2c3c([nH]c(=S)c2C#N)CCCC3)c1,20.7% (inactive)
20,N#Cc1c(-c2ccncc2)c2c([nH]c1=S)CCCC2,16.1% (inactive)
21,N#Cc1c(-c2ccc(Cl)cc2)c2c([nH]c1=S)CCCC2,25.6% (inactive)
22,COc1ccc(-c2c3c([nH]c(=S)c2C#N)CCC3)cc1,34.4% (inactive)
23,O=C(CN1C(=O)/C(=C/c2ccc(C(F)(F)F)cc2)Sc2ccccc21)NCCCN1CCOCC1,6.23% (inactive)
